Assay results published in PubChem BioAssay (NCI).
This is part of a sample that, as a whole, favours compounds with a hit. Of some 79,000 tested, about 15% had one in any assay. Activity calls are given as the source filed them. Rule as the data show it: active = growth inhibition above about 70%; inactive = the rest.

Experiments:
[1] = NCI Yeast Anticancer Drug Screen. Data for the rad50 strain (AID 155);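 also: 0% = growth of vehicle-only cultures of the same strain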; conditions: S. cerevisiae rad50 strain growth inhibition; at 50.0 µM; hits give high values
Method in brief: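 Compounds were tested on a yeast strain with an engineered DNA damage repair alteration; the reported value is growth inhibition normalised to vehicle treatment.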

[2] = NCI Yeast Anticancer Drug Screen. Data for the mec2-1 strain (AID 157); conditions: S. cerevisiae mec2-1 strain, at 50.0 µM, hits give high values
Method in brief: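 Vehicle-treated cultures served as reference for growth inhibition of compound-exposed mec2-1 yeast.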

[3] = NCI Yeast Anticancer Drug Screen. Data for the sgs1 mgt1 strain (AID 161);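 also: 0% = growth of cultures given vehicle only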; conditions: S. cerevisiae sgs1 mgt1 strain, at 50.0 µM, hits give high values
Method in brief: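 Read-out: growth inhibition vs vehicle controls. Cells: mutant yeast strain deficient in DNA damage repair.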

[4] = NCI Yeast Anticancer Drug Screen. Data for the cln2 rad14 strain (AID 165);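 also: 0% = growth equal to vehicle treated cultures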; conditions: S. cerevisiae cln2 rad14 strain, at 50.0 µM, hits give high values
Method in brief: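 Each compound was tested on cln2 rad14 yeast. Inhibition of growth was calculated against vehicle-exposed controls.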

[5] = NCI Yeast Anticancer Drug Screen. Data for the bub3 strain (AID 167); conditions: S. cerevisiae bub3 mutant strain, at 50.0 µM, hits give high values
Method in brief: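 Growth of a checkpoint-deficient yeast mutant is measured after compound exposure. Values represent inhibition relative to vehicle.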

[6] = NCI Yeast Anticancer Drug Screen. Data for the mlh1 rad18 strain (AID 175); conditions: S. cerevisiae mlh1 rad18 strain growth inhibition; at 50.0 µM; hits give high values
Method in brief: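 Vehicle-treated cultures served as the reference for growth inhibition in a yeast strain carrying DNA damage repair alterations exposed to each compound.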

Measured: growth inhibition

CCC(C(=O)c1cccs1)C(O)(C(F)(F)F)C(F)(F)F (stereo not drawn)
inactive: [1] -13.8% | [2] 4.6% | [3] -28.4% | [4] -83.2% | [5] -31.4% | [6] 22.9%

Cc1ccccc1C(=O)OCC(=O)c1ccc(-c2ccccc2)cc1
inactive: [1] -17.6% | [2] -9.4% | [3] -1.35% | [4] -37.5% | [5] 14% | [6] -20.7%

COC1=C2CC(C)CC(OC)C(OC(C)=O)C(C)/C=C(\C)C(OC(N)=O)C(OC)/C=C\C=C(/C)C(=O)NC(=CC1=O)C2=O (stereo not drawn)
active: [1] 90% | [2] 91% | [3] 92.2% | [4] 87.2% | [5] 90.7% | [6] 89.4%

N=C(N)SCc1cccc(Cl)c1
inactive: [1] -20% | [2] -14% | [3] -4.55% | [4] -82.1% | [5] -9.45% | [6] -22.6%

CC(C)=CCc1c(C)cc2cc3c(c(O)c2c1O)C(O)=CC(=O)C3(CC=C(C)C)C/C=C(\C)CO (stereo not drawn)
inactive: [1] 54.6% | [2] 37% | [3] 52.5% | [4] 47.2% | [5] 48.9% | [6] 46.1%

Cc1cc(N)ccc1C(=O)O
inactive: [1] 1.7% | [2] -7.65% | [3] -0.65% | [4] 4.15% | [5] 5.2% | [6] 2.45%

O=c1[nH]c(=O)n(C2OC(COP(=O)(O)OP(=O)(O)OC3OC(CO)C(O)C(O)C3O)C(O)C2O)cc1F (stereo not drawn)
inactive: [1] 1.15% | [2] 3.65% | [3] 8.8% | [4] 18.9% | [5] -15.3% | [6] 9.85%

CCCCCCCCCCCCCCCCCCN=C=O
inactive: [1] -23.6% | [2] -45.8% | [3] -17.8% | [4] -10.8% | [5] -31.8% | [6] -39%

CC(C)(C)C1=Cc2cc3cc(C(C)(C)C)[nH]c(=O)c3cc2S(=O)(=O)N1
inactive: [1] -23.2% | [2] -22.6% | [3] -14.4% | [4] 3% | [5] 5.4% | [6] -20.9%

Cc1cc(Br)cc(Cl)c1O
inactive: [1] -22.1% | [2] -7.9% | [3] 6.55% | [4] -11.2% | [5] -30.2% | [6] -12.4%

CCC1(C#CCN2C(=O)c3ccccc3C2=O)C=CC2(CC1)OCCO2 (stereo not drawn)
inactive: [1] 10.2% | [2] 18.2% | [3] 26.2% | [4] 0.6% | [5] 2.5% | [6] 48.9%

O/N=C(\c1ccccc1)C1c2ccccc2-c2ccccc21
inactive: [1] -10.1% | [2] -17.9% | [3] -19.9% | [4] 21.4% | [5] -5.9% | [6] -17.4%

CN(C)C1=NC(NCc2ccccc2)(N(C)C)OC(N(C)C)=N1 (stereo not drawn)
inactive: [1] 1.95% | [2] 4.9% | [3] 0.55% | [4] 8.7% | [5] 13.7% | [6] 15.5%

C=CCc1cc(N)ccc1O
inactive: [1] 15.9% | [2] 8.9% | [3] 11.8% | [4] 11.8% | [5] 11.7% | [6] 7.9%

CC(C)(Cl)C1CCC(CC(Cl)(Cl)Cl)CC1 (stereo not drawn)
inactive: [1] 5.3% | [2] -16.4% | [3] 0.6% | [4] -26.9% | [5] 11.9% | [6] 9.75%

Cc1c(CCC(C)C)oc2cc3oc(CCC(C)C)c(C)c3cc12
inactive: [1] 21.7% | [2] 2.2% | [3] 2% | [4] -4.8% | [5] 6.3% | [6] 18.5%

Cn1cnc2ncnc(Nc3ccc(Cl)cc3)c21
inactive: [1] 5.25% | [2] -16% | [3] 4% | [4] -24.2% | [5] 10% | [6] -6.1%

O=C(c1ccc(Cl)cc1)c1ccc(OCCSCCCCCCCCCCSCCOc2ccc(C(=O)c3ccc(Cl)cc3)cc2)cc1
inactive: [1] -43.1% | [2] -27.7% | [3] -35.1% | [4] -9.4% | [5] -38.6% | [6] -30.9%

CCCCC/C=C1\CCC(CN2CCOCC2)C1=O (stereo not drawn)
active: [1] 89.5% | [2] 90.7% | [3] 91.9% | [4] 90.1% | [5] 90.3% | [6] 89%

O=C1c2ccc([N+](=O)[O-])cc2C(=O)N1CC(F)(F)F
inactive: [1] -0.9% | [2] 8.35% | [3] 10.6% | [4] 14.8% | [5] -3% | [6] 3.8%

Cc1ccc(S(=O)(=O)NCC(=O)OCc2ccccc2)cc1
inactive: [1] 4.15% | [2] 3.4% | [3] 1.2% | [4] -0.55% | [5] 12.4% | [6] 7.8%

C/C=C\CCCCC
inactive: [1] 13.8% | [2] 9.4% | [3] 15.4% | [4] 24.1% | [5] 34.6% | [6] 10.9%

CC(=O)OC(C)(C)c1ccc2c(c1)C(=O)C[C@@H]1[C@](C)(C#N)CCC[C@]21C
inactive: [1] 46.6% | [2] 0.3% | [3] -2.75% | [4] -5.35% | [5] 52.1% | [6] 35.5%

Cn1cc(-c2ccc3c4ccccc4n(C)c3c2)c2ccccc21
inactive: [1] -17.9% | [2] -4.3% | [3] -7.5% | [4] -2.8% | [5] -10.2% | [6] 2.15%

CCOC(=O)N1N=C(c2ccccc2)OC2(N3CCCC3)CCC(C(C)(C)C)CC12 (stereo not drawn)
inactive: [1] 11.1% | [2] 10.6% | [3] 9.4% | [4] -4.5% | [5] -4.25% | [6] 27.9%

Nc1ccc(C(=O)CC(=O)c2cccc([N+](=O)[O-])c2)cc1
inactive: [1] 26.4% | [2] 20.4% | [3] 39.4% | [4] 21.5% | [5] 27.4% | [6] 2.1%

O=c1c2ccccc2nc(-c2ccc(Br)cc2)n1NC1OC(CO)C(O)C(O)C1O (stereo not drawn)
inactive: [1] 7.05% | [2] 3.05% | [3] 5.2% | [4] -2.2% | [5] -9.15% | [6] 12.6%

O=C(NCCCCCCCCCCNC(=O)C12CC3CC(CC(C3)C1)C2)C12CC3CC(CC(C3)C1)C2
inactive: [1] -1.5% | [2] -5.15% | [3] 2.3% | [4] 14.7% | [5] -2.1% | [6] -14.5%

CCCCC(ON=C(C)C)C(=O)OC (stereo not drawn)
inactive: [1] 19.3% | [2] 31.6% | [3] -10.2% | [4] 12.1% | [5] 1.25% | [6] 24.4%

O=C(c1ccccc1CO)N1CCCCC1
inactive: [1] 10.8% | [2] 2.2% | [3] -1.55% | [4] -69% | [5] -9.2% | [6] -20.4%

C=C(C)C(=O)N1c2ccc(OC)cc2CC1C(=O)OCC (stereo not drawn)
inactive: [1] -1.6% | [2] 16.6% | [3] 7.05% | [4] 12.8% | [5] 15.8% | [6] 4.55%

CCOc1ccc(NC(=O)/C(Cc2nc3ccccc3[nH]c2=O)=N\O)cc1
inactive: [1] 21.9% | [2] -5.1% | [3] -15.9% | [4] 15.8% | [5] 4.1% | [6] -4.7%

C[N+](C)(C)c1ccc(C(N)C(=O)O)cc1 (stereo not drawn)
inactive: [1] -7.7% | [2] -18.3% | [3] -17.1% | [4] -30.1% | [5] -41.7% | [6] 2.8%

COc1cc2c(cc1OC)[C@H]1C(COC(=O)Nc3ccccc3)CN1CC2 (stereo partly drawn)
inactive: [1] -28.9% | [2] -0.7% | [3] -42.7% | [4] -9.75% | [5] -30.6% | [6] -49.1%

CCOc1cc2c(cc1C(C)c1ccc(OCc3ccccc3)cc1)OCO2 (stereo not drawn)
inactive: [1] 6.55% | [2] 3.55% | [3] 2.7% | [4] 1.25% | [5] -2.1% | [6] -20.1%

Cc1[nH]c2ccc(C(=O)NN)cc2c1CC(=O)NN
inactive: [1] 12.2% | [2] 8.45% | [3] 14.8% | [4] -23.1% | [5] 6.55% | [6] 25.1%

O=C(OC1CCC2(CC1)N=NC1(CCC(OC(=O)c3ccccc3)CC1)S2)c1ccccc1 (stereo not drawn)
inactive: [1] -1.15% | [2] 18.3% | [3] -2.25% | [4] -7.6% | [5] -1.1% | [6] 8.1%

OCCSCCCCCSCCO
inactive: [1] -2.6% | [2] -7.7% | [3] -7.3% | [4] -2.15% | [5] -7.4% | [6] -15.3%
